Results from PubChem BioAssay (EPA / NIEHS).
“And” between values parts separate entries of the source, which are not always exact repeats. Equal values may be shown once. Where a structure was tested more than once in an assay, its records may differ in their call. The source made the active and inactive calls. Rule for the calls: active = hit-call score of the fitted dose curve at least 0.9, where 1 is the maximum; inactive = score below 0.9.

Legend:
Settings in all cases: mRNA level, 48 h; actives raise or lower the signal
[1] = read-out: growth arrest and DNA damage 45 (GADD45B), GADD45B (gene 4616); experiment: LTEA_HepaRG_GADD45B: Life Technologies and Expression Analysis (LTEA) Assay for growth arrest and DNA damage 45 (GADD45B) using HepaRG (AID 2283461)
Outline: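 HepaRG, ~100,000 cells/well, 48 h plating; serum-free induction medium; cpd 100 uM top, half-log x8, 0.5% DMSO, duplicate, 48 h; lysis in RLT, RNA isolation, qRT-PCR; norm ACTB/GAPDH/POLR2A; bidirectional fit vs DMSO.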

[2] = read-out: ABC Transporter (ABCB11), ABCB11 (gene 8647); experiment: LTEA_HepaRG_ABCB11: Life Technologies and Expression Analysis (LTEA) Assay for ABC Transporter (ABCB11) using HepaRG (AID 2283463)
Outline: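 ABCB11 transcript levels are read by Fluidigm TaqMan qRT-PCR after 48 h chemical treatment of human HepaRG cells. Concentrations span 100 uM downward in half-log steps with 0.5% DMSO; gain or loss is fitted against DMSO controls.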

[3] = read-out: ABC Transporter (ABCC2), ABCC2 (gene 1244); experiment: LTEA_HepaRG_ABCC2: Life Technologies and Expression Analysis (LTEA) Assay for ABC Transporter (ABCC2) using HepaRG (AID 2283464)
Outline: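 HepaRG, 48 h post-plating; serum-free induction medium; cpd 8-pt, 100 uM top, half-log, 0.5% DMSO, duplicate, 48 h. Readout: ABCC2 mRNA by qRT-PCR, norm. ACTB/GAPDH/POLR2A. Bidirectional fit vs DMSO baseline.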

[4] = read-out: Broad substrate specificity ATP-binding cassette transporter ABCG2 (Homo sapiens) (UniProt Q9UNQ0); experiment: LTEA_HepaRG_ABCG2: Life Technologies and Expression Analysis (LTEA) Assay for ABC Transporter (ABCG2) using HepaRG (AID 2283465)
Outline: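 Read-out is ABCG2 mRNA induction or loss quantified by qRT-PCR after 48 h chemical treatment of human HepaRG cells, normalized to three housekeeping genes. Concentrations reached 100 uM top in half-log steps; fitting was bidirectional against 0.5% DMSO.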

[5] = read-out: ATP-citrate lyase (ACLY), ACLY (gene 47); experiment: LTEA_HepaRG_ACLY: Life Technologies and Expression Analysis (LTEA) Assay for ATP-citrate lyase (ACLY) using HepaRG (AID 2283466)
Outline: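 HepaRG, 48 h exposure, 8-pt half-log dilutions (top 100 uM), 0.5% DMSO. Readout: ACLY mRNA, TaqMan qRT-PCR, housekeeping-normalized (ACTB/GAPDH/POLR2A). Bidirectional curve fit vs DMSO.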

[6] = read-out: Peroxisomal acyl-coenzyme A oxidase 1 (ACOX1) gene, ACOX1 (gene 51); experiment: LTEA_HepaRG_ACOX1: Life Technologies and Expression Analysis (LTEA) Assay for Peroxisomal acyl-coenzyme A oxidase 1 (ACOX1) gene using HepaRG (AID 2283467)
Outline: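 Measured by qRT-PCR against three housekeeping genes: ACOX1 transcript change in human HepaRG cells after 48 h dosing. Concentrations ran up to 100 uM in half-log steps. Curves were fitted bidirectionally relative to 0.5% DMSO.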

[7] = read-out: Alkaline Phosphatase, Placental (ALPP) gene, ALPP (gene 250); experiment: LTEA_HepaRG_ALPP: Life Technologies and Expression Analysis (LTEA) Assay for Alkaline Phosphatase, Placental (ALPP) gene using HepaRG (AID 2283468);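 for AC50: differentiated human HepaRG liver cells in serum-free induction medium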
Outline: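 HepaRG, 48 h plating then 48 h dosing, serum-free induction medium, 0.5% DMSO. 8 conc, half-log, max 100 uM, duplicates. Endpoint: ALPP transcript by qRT-PCR, housekeeping-normalized; gain or loss fitted vs DMSO.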

[8] = read-out: Bcl-2 (BAD) gene, BAD (gene 572); experiment: LTEA_HepaRG_BAD: Life Technologies and Expression Analysis (LTEA) Assay for Bcl-2 (BAD) gene using HepaRG (AID 2283469)
Outline: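 BAD transcript change, measured by qRT-PCR against three housekeeping genes and fitted in both directions relative to 0.5% DMSO, after 48 h chemical treatment of human HepaRG liver cells at concentrations up to 100 uM.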

[9] = read-out: Bcl-2 (BAX) gene, BAX (gene 581); experiment: LTEA_HepaRG_BAX: Life Technologies and Expression Analysis (LTEA) Assay for Bcl-2 (BAX) gene using HepaRG (AID 2283470)
Outline: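 Concentration-response endpoint fitted in both directions relative to 0.5% DMSO vehicle. Human HepaRG cultures receive test chemicals for 48 h at up to 100 uM; BAX mRNA is quantified by qRT-PCR against housekeeping genes.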

[10] = read-out: ABC Transporter (ABCC3), ABCC3 (gene 8714); experiment: LTEA_HepaRG_ABCC3: Life Technologies and Expression Analysis (LTEA) Assay for ABC Transporter (ABCC3) using HepaRG (AID 2283462)
Outline: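 Human HepaRG, 48 h dosing, 8-pt half-log series from 100 uM, 0.5% DMSO vehicle, duplicates. ABCC3 mRNA by TaqMan qRT-PCR, housekeeping-normalized; bidirectional curve fit vs DMSO.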

Measured: AC50

Chain of Broad substrate specificity ATP-binding cassette transporter ABCG2 (Homo sapiens) (Q9UNQ0 whole entry, looked up): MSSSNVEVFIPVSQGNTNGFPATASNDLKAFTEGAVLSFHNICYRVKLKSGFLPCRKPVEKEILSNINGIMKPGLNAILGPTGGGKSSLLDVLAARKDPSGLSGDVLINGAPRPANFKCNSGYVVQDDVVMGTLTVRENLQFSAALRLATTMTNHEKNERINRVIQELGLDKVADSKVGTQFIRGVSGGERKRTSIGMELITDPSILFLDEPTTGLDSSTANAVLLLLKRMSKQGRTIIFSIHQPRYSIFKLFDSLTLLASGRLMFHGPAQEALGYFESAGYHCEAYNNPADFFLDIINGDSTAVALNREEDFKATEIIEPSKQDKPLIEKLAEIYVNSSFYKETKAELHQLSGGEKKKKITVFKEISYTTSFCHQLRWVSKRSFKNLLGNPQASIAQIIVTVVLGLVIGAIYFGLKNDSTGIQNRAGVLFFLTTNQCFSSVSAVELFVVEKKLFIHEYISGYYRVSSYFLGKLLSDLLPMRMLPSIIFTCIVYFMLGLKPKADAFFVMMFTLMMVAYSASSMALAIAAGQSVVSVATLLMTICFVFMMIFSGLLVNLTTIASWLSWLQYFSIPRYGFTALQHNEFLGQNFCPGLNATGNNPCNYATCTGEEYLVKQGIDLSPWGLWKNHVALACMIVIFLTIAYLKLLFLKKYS

CCCN(CCC)c1c([N+](=O)[O-])cc(C(F)(F)F)cc1[N+](=O)[O-]
not listed: [10]
inactive: all other assays above

O=[N+]([O-])/N=C1\NCCN1Cc1ccc(Cl)nc1
active: [2] 26.6 µM | [3] 24.9 µM | [4] 35.3 µM | [6] 29.7 µM
not listed: [10]
inactive: all other assays above

CC(C)(C)C(O)C(Oc1ccc(Cl)cc1)n1cncn1 (stereo unspecified)
inactive: [1] | [2] | [3] | [4] | [6] | [7] | [8] | [9]
active: [2] 9.92 µM | [3] 2.47 µM | [5] 73.6 µM and 50 µM and 34.1 µM | [6] 1.25 µM

ClC1C(Cl)C(Cl)C(Cl)C(Cl)C1Cl (stereo unspecified)
active: [3] 3.62 µM | [4] 3.28 µM
inactive: [1] | [2] | [4] | [5] | [6] | [7] | [8] | [9]

CCc1ccc(C(=O)NN(C(=O)c2cc(C)cc(C)c2)C(C)(C)C)cc1
active: [4] 50 µM | [7] 50 µM
not listed: [10]
inactive: all other assays above

O=S(=O)(O)C(F)(F)C(F)(F)C(F)(F)C(F)(F)C(F)(F)C(F)(F)C(F)(F)C(F)(F)F
active: [2] 90.7 µM and 85.1 µM and 86.6 µM | [3] 14.2 µM and 90.7 µM | [4] 14.4 µM and 7.01 µM | [5] 50 µM and 9.92 µM | [7] 36.6 µM and 50 µM and 48 µM | [9] 50 µM and 48 µM
inactive: [1] | [2] | [3] | [4] | [5] | [6] | [7] | [8] | [9]

O=[N+]([O-])c1c(Cl)c(Cl)c(Cl)c(Cl)c1Cl
active: [1] 60.7 µM
not listed: [10]
inactive: all other assays above

CNC(=O)/C=C(\C)OP(=O)(OC)OC
not listed: [10]
inactive: all other assays above

COP(=S)(OC)Oc1ccc(SC)c(C)c1
active: [4] 31.8 µM
inactive: all other assays above

O=C(O)COc1ccc(Cl)cc1Cl
active: [2] 31.2 µM
not listed: [10]
inactive: all other assays above

O=S1OCC2C(CO1)C1(Cl)C(Cl)=C(Cl)C2(Cl)C1(Cl)Cl (stereo unspecified)
active: [2] 50 µM | [5] 87.1 µM | [6] 53.9 µM
not listed: [10]
inactive: all other assays above

CCC(C)Nc1c([N+](=O)[O-])cc(C(C)(C)C)cc1[N+](=O)[O-] (stereo unspecified)
active: [3] 17.8 µM | [4] 22 µM
inactive: all other assays above

CC(C)(C)C(O)/C(=C\c1ccc(Cl)cc1Cl)n1cncn1 (stereo unspecified)
inactive: [4] | [8]
active: [1] 87.1 µM | [2] 25.1 µM | [3] 80.6 µM | [5] 88.9 µM | [6] 50 µM | [7] 22 µM | [9] 59.4 µM

CNC(=O)Oc1cccc(N=CN(C)C)c1
not listed: [10]
inactive: all other assays above

O=C(O)C(F)(F)C(F)(F)C(F)(F)C(F)(F)C(F)(F)C(F)(F)C(F)(F)F
active: [6] 3.48 µM and 8.37 µM | [7] 9.92 µM
inactive: [1] | [10] | [2] | [3] | [4] | [5] | [7] | [8] | [9]

Oc1ccc(Cl)cc1Cc1ccccc1
active: [2] 93.7 µM and 67 µM and 80 µM
not listed: [10]
inactive: all other assays above

CN1CSC(=S)N(C)C1
not listed: [10]
inactive: all other assays above

CC[C@H](C)[C@H]1O[C@]2(C=C[C@@H]1C)C[C@@H]1C[C@@H](C/C=C(\C)[C@@H](O[C@H]3C[C@H](OC)[C@@H](O[C@H]4C[C@H](OC)[C@@H](O)[C@H](C)O4)[C@H](C)O3)[C@@H](C)/C=C/C=C3\CO[C@@H]4[C@H](O)C(C)=C[C@@H](C(=O)O1)[C@]34O)O2 (tested in a mixture with another compound)
inactive: [8]
active: [1] 7.13 µM | [10] 46.5 µM | [2] 15.8 µM | [3] 30.2 µM | [4] 13.7 µM | [5] 52.2 µM | [6] 30.2 µM | [7] 9.57 µM | [9] 7.73 µM

CCOCN(C(=O)CCl)c1c(C)cccc1CC
active: [1] 75.5 µM | [2] 82.5 µM | [6] 78.9 µM
not listed: [10]
inactive: all other assays above

COP(=O)(OC)OC=C(Cl)Cl
inactive: all assays above

Oc1cc(Cl)ccc1Oc1ccc(Cl)cc1Cl
active: [2] 73.3 µM and 75.5 µM
inactive: [1] | [2] | [3] | [4] | [5] | [6] | [7] | [8] | [9]
